In PubChem BioAssay (NCATS) one finds Potency data, which are given here for 39 compounds.

Values without a mark were called inactive. Activity calls are given as the source filed them. The rule behind the calls is not given here.
Potency is the fitted concentration of half-maximal effect.

For this test, the system named is HIV-1 nucleocapsid protein NCp7 (binding to TG oligonucleotide). Put plainly: HIV Nucleocapsid (AID 346).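 Note: potency is for inhibitors that block NC binding and lower polarization.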 The conditions noted are these: HIV-1 NC / fluorescein-TGTGTGTG probe, fluorescence polarization. A digest of the protocol:
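Fluorescence polarization readout: labelled TG4xF oligo (10 nM) with 100 nM nucleocapsid protein, high-salt (250mM NaCl) Hepes pH 7.5 buffer containing zinc and fresh reducing agents. Compounds added by pin tool; incubation 1 hr, room temperature.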
Take `CN(Cc1ccco1)c1nc(-c2cccc(C#N)c2)nc2ccccc12`: the Potency was above 20 µM.

Turning to `COCCn1c(=O)c(-c2ccccc2)nc2cnc(N3CCOCC3)nc21`, the Potency is above 20 µM.

In the case of `O=S(=O)(c1ccccc1)N1CCC2(CCCN(Cc3nccs3)C2)CC1`, the Potency is above 20 µM.

Consider `COc1ccc(-n2c(=O)cnc3cnc(N4CCNCC4)nc32)cc1`, for which the Potency is above 20 µM.

Consider `CCNc1ncc2nc(-c3cn(C)c4ccccc34)c(=O)n(-c3ccccc3)c2n1`, for which the Potency was 16.4 µM.

As to `O=c1cnc2cnc(Nc3ccccc3)nc2n1Cc1cccs1`, the Potency was above 20 µM.

For the compound `COc1cccc(Cn2c(=O)c(-c3cccc(C#N)c3)nc3cnc(OC)nc32)c1`, the Potency was above 20 µM.

For the compound `COc1ccccc1CN1CCCC2(CCN(C(=O)c3ccco3)CC2)C1`, the Potency is above 20 µM.

With `Cc1nc2cncnc2n(Cc2ccc(F)cc2)c1=O`, the Potency was above 20 µM.

For `COCCn1c(=O)c(-c2ccc(F)cc2)nc2cnc(Nc3cccc(OC)c3)nc21`, the Potency is above 20 µM.

For `CN1CCN(c2ncc3nc(CCc4ccccc4)c(=O)n(C)c3n2)CC1`, the Potency was above 20 µM.

On to `CN(C)c1ncc2nc(CCc3ccccc3)c(=O)n(-c3ccccc3)c2n1`, for which the Potency is above 20 µM.

On to `COc1ncc2nc(-c3cccc(C#N)c3)c(=O)n(CCC#N)c2n1`, for which the Potency is above 20 µM.

As to `COc1ccc(NC(=O)N2CCCC3(CCN(S(=O)(=O)c4ccccc4)CC3)C2)cc1`, the Potency was above 20 µM.

Regarding `COc1ccc2[nH]cc(CCNc3cc(-c4ccccc4C)ncn3)c2c1`, the Potency is above 20 µM.

With `N#Cc1cccc(-c2nc3cnc(Oc4cccc(Cl)c4)nc3n(C3CC3)c2=O)c1`, the Potency was above 20 µM.

As to `CC(=O)NCCNc1nc(-c2ccc3c(c2)OCO3)nc2ccccc12`, the Potency is above 20 µM.

For `FC(F)(F)c1cc(CN2CC3(CCNCC3)C2)cc(C(F)(F)F)c1`, the Potency is above 20 µM.

With `Cc1noc(C)c1-c1nc(NC2CC2)c2ccccc2n1`, the Potency is above 20 µM.

For `Cc1nc2cnc(N(C)C)nc2n(C2CC2)c1=O`, the Potency was above 20 µM.

On to `Cc1nc2cnc(N3CCOCC3)nc2n(CCc2ccccc2)c1=O`, for which the Potency is above 20 µM.

In the case of `COC(=O)N1CCC2(CCCN(c3ccncc3)C2)CC1`, the Potency is above 20 µM.

With `Cc1noc(C)c1-c1ccc2ncnc(Nc3ccc(F)cc3)c2c1`, the Potency was above 20 µM.

On to `CN(C)c1nc(-c2cccc(C#N)c2)nc2ccccc12`, for which the Potency is above 20 µM.

As to `O=C(c1cccc(F)c1)N1CCC[C@@]2(CCN(c3ccccn3)C2)C1`, the Potency is above 20 µM.

With `COc1ccc2[nH]cc(CCNc3ccnc(-c4cccc(NS(C)(=O)=O)c4)n3)c2c1`, the Potency was above 20 µM.

As for `O=C(Nc1ccccc1)N1CC2(CCN(S(=O)(=O)c3ccccc3)CC2)C1`, the Potency is above 20 µM.

For `N#Cc1ccc(CN2CC[C@@]3(CCCN(S(=O)(=O)c4ccccc4)C3)C2)cc1`, the Potency is above 20 µM.

As for `CN(Cc1ccco1)c1ncnc2ccc(-c3cccnc3)cc12`, the Potency was above 20 µM.

For the compound `N#Cc1ccc(CN2CCC3(CCNCC3)CC2)cc1`, the Potency is above 20 µM.

With `COc1ccc2[nH]cc(CCNc3nc(-c4c(C)noc4C)nc4ccccc34)c2c1`, the Potency is above 20 µM.

With `N#Cc1cccc(NC(=O)N2CC[C@@]3(CCCN(C(=O)c4cccc(F)c4)C3)C2)c1`, the Potency was above 20 µM.

`COCC(=O)N1CCC2(CC1)CN(c1cccc(-c3ccccc3)c1)C2`: the Potency is above 20 µM.

In the case of `O=c1cnc2cnc(Oc3ccccc3)nc2n1Cc1cccs1`, the Potency was above 20 µM.

For the compound `COc1ccc(CNc2ccnc(-c3ccc(N(C)C)cc3)n2)c(OC)c1`, the Potency is above 20 µM.

In the case of `CCNc1ncc2nc(-c3cccs3)c(=O)n(-c3ccc(OC)cc3)c2n1`, the Potency was 4.09 µM (active).

For `CCNc1ncc2nc(-c3ccc(OC)cc3)c(=O)n(CCOC)c2n1`, the Potency was above 20 µM.

Turning to `COc1ncc2ncc(=O)n(C[C@H]3CCCO3)c2n1`, the Potency is above 20 µM.

As for `COc1ccc(-n2c(=O)c(-c3cccs3)nc3cnc(Nc4cccc(OC)c4)nc32)cc1`, the Potency was above 20 µM.
